High-throughput results (PubChem)
D1 ag: activates the human D1 dopamine receptor; 360,000 tested, 1% active; AID 504660; activation, % at 2 µM; HEK293 T-REx D1 cells, calcium flux, agonist mode; note: 0% is about no effect
Target sequence (P21728 whole entry, looked up): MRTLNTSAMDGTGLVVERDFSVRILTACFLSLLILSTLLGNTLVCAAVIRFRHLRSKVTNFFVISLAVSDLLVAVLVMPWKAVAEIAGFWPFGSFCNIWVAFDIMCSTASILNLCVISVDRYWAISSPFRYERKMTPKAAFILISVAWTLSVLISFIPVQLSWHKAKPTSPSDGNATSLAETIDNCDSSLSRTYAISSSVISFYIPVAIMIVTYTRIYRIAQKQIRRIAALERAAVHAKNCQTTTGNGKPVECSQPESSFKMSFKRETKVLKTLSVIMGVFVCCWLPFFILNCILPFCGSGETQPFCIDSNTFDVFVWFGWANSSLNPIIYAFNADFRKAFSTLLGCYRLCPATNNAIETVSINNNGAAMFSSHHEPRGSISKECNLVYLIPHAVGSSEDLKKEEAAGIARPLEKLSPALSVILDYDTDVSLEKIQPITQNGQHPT
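Inducible HEK293 T-REx D1 cells, force-coupled to calcium signalling, were plated at 4000 cells/well with tetracycline and held overnight at 30 C. After no-wash calcium dye loading, compound-evoked calcium rise over 180 s flagged agonists.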
D1 potentiator: enhances dopamine response at the human D1 receptor; P21728; HEK293 TREx D1 cells, calcium flux, dopamine EC20 potentiation; potentiation, % at 10 µM; 360,000 tested, 0.036% active; AID 504651; in the data active = potentiation above about 30%; note: 0% is about no effect
TRHR PAM: TRH receptor (human) allosteric enhancement; 360,000 tested, 0.66% active; P34981; enhancement, % at 2 µM; AID 493056; TRHR cells, fluo-8 calcium fluorescence, EC20 TRH enhancement; in the data active = enhancement above about 30%; note: 0% is about no effect
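TRHR-expressing cells loaded with fluo-8 calcium dye were read kinetically (ex 480/em 530) during compound addition, then stimulated with an EC20 of TRH (10 nM final). Enhancement of the Gq-mediated intracellular calcium response was scored.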
TRHR ag: agonists of human TRH receptor; TRHR cells, calcium flux fluo-8, FDSS agonist mode; P34981; 360,000 tested, 0.18% active; activation, % at 2 µM; note: 0% is about no effect
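Fluo-8-loaded TRHR cells; 10 s baseline, compound added, kinetic Ca2+ fluorescence read 1/s, agonist mode.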
D1 antagonist: antagonists of human D1 dopamine receptor; HEK293 TREx D1 cells, calcium flux, dopamine EC80; active compounds read low; activity change, negative = inhibition, % at 10 µM; 360,000 tested, 3.2% active; AID 504652; P21728; in the data active = activity change below about -30%; note: % is set by controls: 0 for no effect and ±100 for the full control effect
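Inducible Hek293 Trex D1 cells (tetracycline, overnight, 30 C). Calcium dye 30–90 min RT. Antagonist mode: EC80 dopamine added after 180 s compound read.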
* = called active by the depositor; · = no result shown; ! = not confirmed by another sample. Hits are enriched below; roughly 4.6% of the tested compounds scored in any of these assays. Cut-off read from the data, not from the text of the source, unless noted: active = activation above about 30%; inactive = the rest.

SMILES	D1 ag	D1 potentiator	TRHR PAM	TRHR ag	D1 antagonist
O=C(NCCCN1CCOCC1)c1ccc(-n2nc(C(F)(F)F)cc2-c2cccs2)cc1	61.7*	-9.5	9.6	-0.6	-24.8
Cc1ccc(OCC(=O)NCC(c2ccc(Cl)cc2)N2CCOCC2)cc1C (stereo not given)	-0.8	0.0	-8.2	0.6	-4.3
Cc1ccc(CC(NC(=O)c2ccccc2)C(=O)NCC(=O)O)cc1 (stereo not given)	-0.1	5.0	35.4*	0.4	-1.5
COc1cccc(NC(=O)c2sc3nc(C)c(C(=O)Nc4ccc(C)cc4C)c(-c4ccco4)c3c2N)c1	35.5*	-0.7	3.8	7.6	-10.9
O=C(Nc1ccc(Cl)cc1)N1CCC(c2nc(-c3cccs3)no2)CC1	16.8	-12.2	-13.8	0.0	-45.6*
COc1ccccc1N1C(=O)C2C(C(=O)c3ccccc3)=NN(c3ccccc3)C2C1=O (stereo not given)	35.3*	-0.4	3.0	18.0	-18.1
Nc1c(C(=O)c2ccc(Cl)cc2)sc2nsc(SCCN3CCOCC3)c12	102.6*	-1.1	-4.8	27.5	-25.5
CSc1ccc(CNC(=O)C2CCC(=O)N(CCc3cccc(F)c3)C2)cc1 (stereo not given)	8.6	-10.0	-10.6	-0.9	11.2
Cc1cc(NS(=O)(=O)c2ccc(NC(=O)COc3c(C)cc(Br)cc3C)cc2)no1	88.2*!	-6.1	2.5	-0.8	5.5
O=C(CNC(=O)c1ccccc1)OC1CCCCC1	0.1	-5.8	32.9*	-0.5	-18.2
CCOC(=O)c1ccc(N=c2sc(C(=O)OC)cc(=O)n2CCCN2CCOCC2)cc1	3.5	-8.7	0.1	0.3	-40.5*!
CCOC(=O)N1CCC(NC(=O)C2CCN(S(=O)(=O)c3cccc4cccnc34)CC2)CC1	2.8	-4.2	-14.4	-1.4	-6.8
COC(=O)C1=CNC=C(C(=O)OC)C1c1ccc(C(=O)OC)cc1	38.4*	-4.4	1.0	8.6	-6.2
CCOC(=O)CC(=O)CSc1nc2c(sc(=S)n2-c2ccccc2)c(=O)[nH]1	2.2	-2.9	-5.5	-0.1	-2.6
C#CCCc1cscc1/C=[N+](\[O-])c1ccc(C(=O)OCC)cc1	-2.7	5.1	-5.2	0.2	·
COc1ccc(NC(=O)CSc2nc3ccccc3c(=O)n2CCCN2CCOCC2)c(OC)c1	4.1	-7.2	3.5	-0.7	-33.2*
COc1ccc(CN2C(=O)CC(Cc3cc(C)cc(C)c3)C2=O)cc1OC (stereo not given)	1.5	-8.8	2.8	-1.1	-42.8*
Brc1ccc(-c2csc(NNC3=NCCCCC3)n2)cc1	0.3	5.6	2.2	-0.6	23.2
CC(C)(c1ccccc1)c1ccc(OCCN2CCOCC2)cc1	3.7	-6.9	4.9	-0.2	-0.4
Cn1nnnc1Sc1ncnc2scc(-c3ccccc3S(C)(=O)=O)c12	1.0	5.5	-3.6	1.2	-14.9
COc1cc(/C=C2\C(=N)N3N=C(S(C)(=O)=O)SC3=NC2=O)ccc1OCCOc1ccccc1C	4.2	-4.5	35.3*	1.0	5.8
Cc1ccc(S(=O)(=O)N(C)CC(=O)N2CCC(C(N)=O)CC2)cc1	1.7	-2.7	3.7	-0.4	-0.4
COc1nccnc1NS(=O)(=O)c1ccc(NCc2cc(Br)ccc2O)cc1	1.5	14.4	-0.3	-0.1	4.1
CCOC(=O)c1ccc(-c2ccc(/C=C(\C#N)C(=O)Nc3c(C)cccc3Cl)o2)cc1	4.2	2.0	2.6	0.7	4.4
COCCNc1nc(C)cc(-c2cc(C(=O)NC3CCCC3)on2)n1	-0.4	-1.4	-0.1	-0.4	9.0
SMILES	D1 ag	D1 potentiator	TRHR PAM	TRHR ag	D1 antagonist
CCCCC(=O)NC(N1CCCCC1)C(Cl)(Cl)Cl (stereo not given)	1.1	-4.7	3.6	-0.6	-3.0
CCc1ccc(Nc2cc(=O)n(C3CCCCC3)c(=O)[nH]2)cc1	34.3*	-2.9	-4.6	7.0	-35.3*
Cc1ccccc1NC(=O)C(=O)NCCCN1CCCC1=O	2.6	0.8	19.3	-0.2	5.7
O=C(OCc1ccc(F)cc1)c1cc2ccccc2cc1O	7.9	4.2	-1.6	1.1	6.8
Cc1ccc(C)c(Nc2nc(-c3cccnc3)cs2)c1	1.5	-7.3	3.7	3.1	-39.2*
COc1cccc(C(=O)Nc2ccc(Oc3cccc(C(F)(F)F)c3)nc2)c1	41.6*	-4.5	2.5	-1.4	-42.4*
Fc1cccc(Cl)c1Cn1nnc(-c2ccc(N3CCOCC3)cc2)n1	5.6	-2.1	4.2	-0.7	-35.8*
CC(OC(=O)Cn1cc(C(F)(F)F)ccc1=O)C(=O)NC(C)c1ccc(Cl)cc1Cl (stereo not given)	1.9	-6.1	6.9	-1.0	-0.9
CC(C)C(=O)Nc1ccc(Nc2ccccc2)cc1	3.3	-1.5	3.7	-0.3	-14.5
S=C(NCCc1ccccc1)Nc1ccc(Cl)cc1Cl	13.0	-5.2	-7.4	-0.6	-32.6*
COC(=O)CNC(=O)C1CCN(c2nc(C)cc(C)n2)CC1	7.0	-1.5	-4.6	0.3	5.2
CC(C)c1ccc(NC(=O)CC2Oc3ccccc3NC2=O)cc1 (stereo not given)	-0.1	-7.4	1.1	-0.2	-11.1
CSc1ccc(-c2nnc(NC(=O)c3ccc4c(c3)OCCO4)o2)cc1	3.1	-1.6	3.7	-0.2	-7.5
CCOC(=O)NC(=O)/C(C#N)=C/c1ccc(N(C)C)cc1	30.8*	-4.8	13.4	10.5	-25.8
COc1ccc(Cl)cc1NC(=O)CCN1C(=O)C2C3CCC(C3)C2C1=O (stereo not given)	2.4	-4.5	-3.9	-1.1	2.4
O=[N+]([O-])c1ccc(Cl)c(-c2ccc(/C=N/n3cnnc3)o2)c1	-0.1	-0.6	-4.2	-1.0	-41.7*
O=C(O)c1cc(-c2ccc3c(c2)OCO3)nc2ccc(Cl)cc12	2.6	1.2	33.5*	-0.3	-11.8
CC(C)(C)c1ccc(OCCNCc2ccccc2)cc1	42.9*	23.3	12.8	0.5	9.7
CC(C)(C)C(=O)Nc1sc2c(c1-c1nc3ccccc3[nH]1)CCCC2	3.8	5.2	10.5	0.5	-5.3
Cc1ccccc1Oc1ccccc1N	-0.4	-4.5	2.1	-0.5	-31.5*
CC(C)Oc1ccc(C(CCNCc2ccc(O)cc2)c2ccccc2)cc1 (stereo not given)	38.9*	-6.5	3.2	1.9	6.6
COc1cccc(NC(=O)c2ccccc2-c2nc(-c3ccccc3)no2)c1	3.4	-8.2	1.2	-0.1	-15.9
CC(C(=O)Nc1ccc([N+](=O)[O-])cc1)N1CCN(C/C=C/c2ccccc2)CC1 (stereo not given)	26.1	-14.2	0.9	2.2	-45.3*
CCCCc1nc2cc(C(=O)N3CCC(O)CC3)ccc2o1	1.0	0.9	16.0	-1.5	5.1
CCNc1nc(NC(C)C)nc(ON=C(C)C)n1	2.5	-4.2	-1.9	0.2	-1.4
